From PubChem
SARS 3CLpro inh – SARS-CoV 3CLpro protease inhibition; actives 0.14% (n = 290,000); inhibition, % at 6 µM; recombinant SARS-CoV 3CLpro, quenched FRET peptide cleavage; P0C6X7; in the data active means inhibition above about 12%
Mtb hypoxia rep – inhibitors of hypoxia-regulated fluorescent reporter in Mycobacterium tuberculosis | fluorescence inhibition, % (no concentration beside the values) | actives 0.1% (n = 300,000) | M. tuberculosis hypoxia-regulated fluorescent reporter, fluorescence | AID 1159583; in the data active means fluorescence inhibition mostly above about 23%, no sharp cut-off; inactive means mostly below about 17%
DUSP3 inh – inhibitors of human VHR1 phosphatase (DUSP3); P51452; AID 1654; inhibition, % at 13.3 µM; actives 0.52% (n = 290,000); recombinant VHR phosphatase, pNPP absorbance; in the data active means inhibition above about 50%
Target sequence (P51452 whole entry, looked up): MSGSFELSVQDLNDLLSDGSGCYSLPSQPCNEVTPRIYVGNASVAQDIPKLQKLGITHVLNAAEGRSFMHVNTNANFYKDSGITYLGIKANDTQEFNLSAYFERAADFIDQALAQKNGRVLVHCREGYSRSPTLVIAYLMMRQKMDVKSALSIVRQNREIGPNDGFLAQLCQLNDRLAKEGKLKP
FadD28 FP inh – M. tuberculosis FadD28 bisubstrate binding inhibition. FadD28 bisubstrate probe binding, fluorescence polarization. AID 588549. inhibition, % at 12.5 µM. actives 0.22% (n = 360,000); in the data active means inhibition above about 8.5%, passing the limit was not always enough
Mtb BioA inh – BioA (M. tuberculosis) enzyme inhibition. purified M. tuberculosis BioA enzyme, plate reader. inhibition, % at 9.99 µM. actives 0.096% (n = 360,000). AID 602481; in the data active means inhibition above about 40%
Numbers stand for hits; ! = not active in a repeat. Hits are enriched below; roughly 0.7% of the tested compounds scored in any of these assays.

Screening COc1ccc(-c2nc(CS(=O)(=O)CC(=O)NCCCN3CCN(C)CC3)c(C)o2)cc1 returned SARS 3CLpro inh inactive, Mtb hypoxia rep inactive, DUSP3 inh 57, FadD28 FP inh inactive and Mtb BioA inh inactive.
For O=C1CSC(c2ccc([N+](=O)[O-])cc2)N1c1ccc(O)cc1 (centres undefined) the results were SARS 3CLpro inh inactive, Mtb hypoxia rep inactive, DUSP3 inh 57, FadD28 FP inh inactive and Mtb BioA inh inactive.
For CCCNC(=O)[C@@H]1[C@@H](CO)[C@@H]2Cn3c(ccc(-c4cccc(F)c4)c3=O)[C@@H]2N1C(=O)CC the results were Mtb BioA inh inactive.
Screening O=C(Oc1ccc(N2C(=O)CCC2=O)cc1)c1ccco1 returned SARS 3CLpro inh inactive, DUSP3 inh inactive, FadD28 FP inh inactive and Mtb BioA inh inactive.
Screening COc1ccc(C)cc1C1=CC(=O)CC(c2ccc(F)cc2)C1 (centres undefined) returned Mtb hypoxia rep inactive.
NC(=O)C[C@H](NC(=O)c1ccc(Cl)cc1)C(=O)OCc1ccccc1 was read as Mtb hypoxia rep 27.8, FadD28 FP inh inactive and Mtb BioA inh inactive.
Screening CCOC(=O)NN=C1CCS(=O)(=O)c2ccc(Cl)cc21 returned Mtb hypoxia rep inactive.
Screening Cc1c(Br)c(O)c(Br)c(O)c1/C=N/n1c(-c2ccccc2)n[nH]c1=S returned SARS 3CLpro inh inactive, DUSP3 inh inactive, FadD28 FP inh 20.7 and Mtb BioA inh inactive.
`Clc1cccc(Cl)c1Cn1nnc(N2CCCC2)n1` gave SARS 3CLpro inh inactive, Mtb hypoxia rep 35.5, DUSP3 inh inactive, FadD28 FP inh inactive and Mtb BioA inh inactive.
Screening CCc1nc2ccc(C(=O)NCCCn3ccnc3)cn2c1N(C)Cc1cc2ccccc2s1 returned FadD28 FP inh 9.2 and Mtb BioA inh inactive.
CC(CCN1CCc2nc(-c3ccccc3)c(-c3ccccc3)cc2C1)=NOCC(C)C(OCc1ccccc1)C(C)C (centres undefined) was read as Mtb hypoxia rep inactive.
Screening NS(=O)(=O)c1ccc(N=Nc2c(O)c(C(=O)O)cc3ccccc23)cc1 returned SARS 3CLpro inh inactive, Mtb hypoxia rep inactive, DUSP3 inh inactive, FadD28 FP inh inactive and Mtb BioA inh inactive.
COc1cccc(C2Oc3ccc(OC)cc3C(=O)C2OC(=O)Nc2cc(OC)c(OC)c(OC)c2)c1 (centres undefined) was read as Mtb hypoxia rep inactive.
Screening Cc1nc(S(=O)(=O)c2ccc(Cl)cc2)c(N(C)C)o1 returned SARS 3CLpro inh inactive, Mtb hypoxia rep inactive, DUSP3 inh 53, FadD28 FP inh inactive and Mtb BioA inh inactive.
CC(C(=O)Nc1ccc2ccccc2c1)C1C[C@]1(C)C(NC(=O)c1cccnc1)c1ccccc1 (some centres undefined) was read as Mtb hypoxia rep inactive.
`Cc1[nH]c(=O)[nH]c(=O)c1C=NNC(=O)CCNC(=O)OC(C)(C)C` gave Mtb hypoxia rep inactive.
Cc1[nH]c2ccc(C(=O)NCCCN3CCCCC3)cc2c1C was read as SARS 3CLpro inh inactive, Mtb hypoxia rep inactive, DUSP3 inh 56.7, FadD28 FP inh inactive and Mtb BioA inh inactive.
CN(C)C/C=C/C(=O)Nc1cccc(-c2c[nH]c3ncnc(Oc4ccc(NC(=O)CC(=O)Nc5ccc(F)cc5)cc4F)c23)c1 was read as FadD28 FP inh 19 and Mtb BioA inh inactive.
For O=C(O)c1ccccc1N/N=C\c1ccnc2ccccc12 the results were SARS 3CLpro inh inactive, DUSP3 inh inactive and FadD28 FP inh 11.
`CC1CN(C(C)CO)C(=O)c2cccc(NS(=O)(=O)c3ccc(F)cc3)c2OC1CN(C)Cc1ccc(-c2ccccc2)cc1` (centres undefined) gave Mtb hypoxia rep inactive.
`COCCNC(=O)c1ccc(C)c(NC(=O)C2=C(C)OCCS2)c1` gave SARS 3CLpro inh inactive, Mtb hypoxia rep inactive, DUSP3 inh inactive, FadD28 FP inh inactive and Mtb BioA inh inactive.
For CC(=O)c1ccc(C(=O)N(C)C2CCCN(Cc3ccccc3F)C2)s1 (centres undefined) the results were SARS 3CLpro inh inactive, DUSP3 inh inactive, FadD28 FP inh inactive and Mtb BioA inh 75.3.
`CSc1nsc2nc(=O)c(/C=C3\C=Nc4ccccc43)c(N)n12` gave SARS 3CLpro inh inactive, Mtb hypoxia rep inactive, DUSP3 inh inactive, FadD28 FP inh 14.3 and Mtb BioA inh inactive.
Screening CCC(C)C(C(=O)N1CCN(C(=O)OC(C)(C)C)CC1)n1cc(CCCN=C(NC(=O)OC(C)(C)C)NC(=O)OC(C)(C)C)nn1 (centres undefined) returned Mtb hypoxia rep inactive.
For COCCN1C=C2C(=O)C(C)(OC(=O)CCC(=O)OC)C(=O)C(Br)=C2C=C1c1ccc(OC)cc1 (centres undefined) the results were FadD28 FP inh inactive and Mtb BioA inh inactive.
`O=C(C1=CC(c2ccc3c(c2)OCO3)CC(OCCCCO)O1)N1CCN(Cc2ccc3c(c2)OCO3)CC1` (centres undefined) gave Mtb hypoxia rep inactive.
For Cc1c2cc(O)c(=O)cc-2oc2cc(O)c(O)cc12 the results were SARS 3CLpro inh inactive, Mtb hypoxia rep inactive, DUSP3 inh 122.1!, FadD28 FP inh 11.6 and Mtb BioA inh inactive.
Cc1cn2c(N)c(C=C3C=C(Cl)C(=O)C(Cl)=C3)c(=O)nc2s1 was read as SARS 3CLpro inh inactive, Mtb hypoxia rep inactive, DUSP3 inh inactive and FadD28 FP inh 15.
`COc1cc(C2C(C#N)=C(N)OC3=C2C(=O)CCC3)c([N+](=O)[O-])cc1OC` (centres undefined) gave SARS 3CLpro inh inactive, Mtb hypoxia rep inactive, DUSP3 inh inactive and FadD28 FP inh 20.7.
For CCCCN(C(=O)c1oc2ccc(OCC)cc2c1C)c1c(N)n(CCCC)c(=O)[nH]c1=O the results were FadD28 FP inh inactive and Mtb BioA inh inactive.
For COc1ccc2c(c1)CCc1c(C(=O)N(C)c3ccccc3)noc1-2 the results were SARS 3CLpro inh inactive, Mtb hypoxia rep inactive, DUSP3 inh 54.4, FadD28 FP inh inactive and Mtb BioA inh inactive.
Cc1cccc(NC(=O)CN2C(=O)N/C(=C/c3cc(C)n(C)c3C)C2=O)c1 was read as SARS 3CLpro inh inactive, Mtb hypoxia rep inactive, DUSP3 inh inactive and FadD28 FP inh inactive.
Screening NS(=O)(=O)c1ccc(-c2ccc(/C=C3\NC(=S)NC3=O)o2)cc1 returned SARS 3CLpro inh inactive, DUSP3 inh inactive, FadD28 FP inh 10.0 and Mtb BioA inh inactive.
C=CCc1cccc2cc(C(=O)Nc3ccc(CC(=O)O)cc3)c(=O)oc12 was read as SARS 3CLpro inh inactive, Mtb hypoxia rep inactive, DUSP3 inh 52, FadD28 FP inh inactive and Mtb BioA inh inactive.
For Cn1cc(C=NO)nc2c(=O)n(-c3ccccc3)c(=O)nc1-2 the results were Mtb hypoxia rep 38.5.
COc1ccc(OC)c(C=NNC(=O)CC(=O)NCCc2ccccc2)c1 was read as Mtb hypoxia rep inactive.
